In all, about 220,000 compounds went through this assay and about 910 (0.41%) were called active.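 The calls were made as follows: active = primary inhibition above the hit cutoff, then over 50% inhibition at one or more dose response concentrations (cut at about 23% in these data, passing the limit was not always enough); inconclusive = conflicting primary data, or primary hits not chosen for dose response; inactive = low primary inhibition, or under 50% at every dose.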 The list comes from a sample in which actives are over-represented; it also holds similar structures and randomly drawn compounds. Measured potencies and affinities stand elsewhere.
The compounds below were run against Aminopeptidase N (Plasmodium falciparum (isolate 3D7)) (UniProt O96935) (assay: malaria alanyl aminopeptidase activity blockers – biochemical, fluorogenic H-Leu-NHMec substrate, 1536-well (AID 1445;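 also: plate controls were DMSO full reaction for no effect and no enzyme background for full effect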)). Details: recombinant M1AAP, H-Leu-NHMec fluorogenic kinetic assay; at 30 µM, hits give high values unless noted.
Aminopeptidase N (Plasmodium falciparum (isolate 3D7)), sequence (O96935 whole entry, looked up): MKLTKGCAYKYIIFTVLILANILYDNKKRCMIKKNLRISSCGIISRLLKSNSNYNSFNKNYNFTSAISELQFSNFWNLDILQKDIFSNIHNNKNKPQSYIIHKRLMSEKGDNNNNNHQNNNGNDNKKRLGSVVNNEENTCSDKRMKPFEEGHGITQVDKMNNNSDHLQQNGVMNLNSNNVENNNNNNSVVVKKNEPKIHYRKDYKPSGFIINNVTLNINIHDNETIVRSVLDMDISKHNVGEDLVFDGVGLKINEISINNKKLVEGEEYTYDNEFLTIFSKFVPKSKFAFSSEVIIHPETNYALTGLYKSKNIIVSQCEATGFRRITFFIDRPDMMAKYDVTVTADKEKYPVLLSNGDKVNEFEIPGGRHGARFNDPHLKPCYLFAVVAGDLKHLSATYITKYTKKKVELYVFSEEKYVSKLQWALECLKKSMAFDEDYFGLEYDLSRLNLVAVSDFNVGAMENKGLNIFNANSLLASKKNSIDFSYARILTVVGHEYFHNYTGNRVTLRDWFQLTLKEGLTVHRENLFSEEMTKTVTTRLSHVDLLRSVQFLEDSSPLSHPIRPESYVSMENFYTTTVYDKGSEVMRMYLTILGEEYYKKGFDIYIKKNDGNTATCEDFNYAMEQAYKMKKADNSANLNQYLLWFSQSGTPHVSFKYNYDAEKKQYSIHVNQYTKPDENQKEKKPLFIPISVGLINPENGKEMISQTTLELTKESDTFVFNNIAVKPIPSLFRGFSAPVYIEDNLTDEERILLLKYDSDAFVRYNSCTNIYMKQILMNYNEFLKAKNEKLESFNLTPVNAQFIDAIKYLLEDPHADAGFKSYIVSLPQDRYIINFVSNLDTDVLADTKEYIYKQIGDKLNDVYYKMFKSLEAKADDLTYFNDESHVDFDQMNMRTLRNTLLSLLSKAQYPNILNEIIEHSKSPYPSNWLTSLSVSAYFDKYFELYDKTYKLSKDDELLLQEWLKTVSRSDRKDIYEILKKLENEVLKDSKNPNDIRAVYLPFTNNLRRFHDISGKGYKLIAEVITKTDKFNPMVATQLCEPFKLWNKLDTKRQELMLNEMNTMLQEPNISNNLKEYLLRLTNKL

SMILES | inhibition
c1ccc2sc(NC3=NCN(CCN4CCOCC4)CN3)nc2c1 | -2.82% (inactive)
CCOc1ccc(NS(=O)(=O)c2ccc3[nH]c(=O)c(=O)[nH]c3c2)cc1 | 10.4% (inactive)
Cc1ccc(/C=N/NC(=O)C(c2ccncc2)N2CCOCC2)cc1 (centres undefined) | 2.18% (inactive)
CC1=Nn2c(nc(-c3ccccc3)c2-c2ccccc2)N(CC(N)=O)C(=O)C1 | -0.64% (inactive)
COc1ccc(C(=O)c2c(C)oc3ccc(O)c(CN4CCOCC4)c23)cc1 | 1.06% (inactive)
Cc1nnc(SCC(=O)N2CCN(C(=O)c3ccco3)CC2)n1-c1ccccc1 | -1.57% (inactive)
COc1ccc(C(=O)Nc2nc3nc(-c4ccccc4)cc(=O)n3[nH]2)cc1 | 10.9% (inactive)
c1ccc2c(c1)N1CCN=C1N2CCN1CCCCC1 | 5.87% (inactive)
O=C(Oc1c(Cl)cc(Cl)c2ccccc12)N1CCCC1 | 13.6% (inactive)
CC(=O)Nc1ccc(S(=O)(=O)NCC(=O)OCC(=O)NC(=O)c2cccn2C)cc1 | 3.48% (inactive)
O=S(=O)(Nc1ncnc2sc3c(c12)CCC3)c1ccc2ccccc2c1 | 27.9% (active)
Cc1cc(=O)oc2cc(Oc3ccc(C(N)=O)cc3[N+](=O)[O-])ccc12 | 30% (inactive)
Cc1ccc(NC(=O)Nc2cccs2)cc1 | 9.98% (inactive)
Clc1cccc(-c2ccc(CNCCCN3CCOCC3)o2)c1 | 2.45% (inactive)
Cc1cc2oc(=O)c3c(c2cc1OCc1nn[nH]n1)CCCC3 | 10.1% (inactive)
CCCCC(CC)CNC(=O)c1cccs1 (centres undefined) | -3.27% (inactive)
COc1cccc(/C=N/NC(=O)CN2CC(c3ccccc3)CC2=O)c1O (centres undefined) | 5.93% (inactive)
CCc1nc(NCCN)c(C#N)c2c1CSC(C)(C)C2 | -0.7% (inactive)
CSc1nc(N(C)CCO)c2sc3nc(-c4ccco4)c4c(c3c2n1)CCC4 | 11.4% (inactive)
COc1ccc(N/N=C(\C=N\O)C(=O)c2ccc(OC)cc2)cc1 | 24.1% (active)
COC(=O)c1c(NC(=O)COC(=O)c2ccccc2O)sc2c1CCCCC2 | 2.42% (inactive)
COc1ccc(-c2csc(/C(C#N)=C\c3ccc(O)c([N+](=O)[O-])c3)n2)cc1OC | 3.12% (inactive)
CC(=O)Nc1ccc2nc(NC(=O)c3cccs3)sc2c1 | 4.98% (inactive)
CCOC(=O)c1ccc(NC(=O)CSc2nccn2C)cc1 | 13.7% (inactive)

SMILES | inhibition
COc1ccc(NC(=O)c2ccc3c(SCC(=O)O)c4c(nc3c2)CCCC4)cc1Cl | 6.4% (inactive)
Cc1ccc(C(=O)Nc2ccc(Oc3ccc(C(=O)O)c(C(=O)O)c3)cc2)cc1C | 5.36% (inactive)
CC(c1ccccc1)N1C(=O)c2ccccc2C1O (centres undefined) | 0.46% (inactive)
O=c1c2ccccc2nc(SCc2cn3ccsc3n2)n1-c1ccc(F)cc1 | -8.24% (inactive)
COc1ccc2[nH]c(=O)c(CN(C3CCCCC3)C(c3nnnn3Cc3ccco3)C(C)C)cc2c1 (centres undefined) | 23.7% (active)
Cc1cc(NC(=O)CSc2nc3ccsc3c(=O)n2CCCCC(=O)O)no1 | 7.32% (inactive)
CC(=O)Nc1ccc(S(=O)(=O)Nc2nc3ccccc3nc2Nc2ccc(S(N)(=O)=O)cc2)cc1 | 19.6% (inactive)
CCOC(=O)CCCCC(=O)c1[nH]c(=O)[nH]c1CSc1nc(-c2ccccc2)c(C#N)c(=O)[nH]1 | 23.6% (active)
COc1ccc(/C=C/C(=O)NC(=S)NNC(=O)c2cccnc2)cc1 | -8.48% (inactive)
CC(=O)Nc1ccc2nc(SCC(=O)N3CCOCC3)sc2c1 | 2.3% (inactive)
Cc1nc(N)nc(Cl)c1Cc1ccc(Cl)cc1 | 0.71% (inactive)
COc1ccc(NC(=O)c2ccc(S(=O)(=O)N(C)C)cc2)cc1OC | -1.14% (inactive)
CN(C)S(=O)(=O)c1ccc(C(=O)OCCn2cnc3c2c(=O)n(C)c(=O)n3C)cc1 | -2.31% (inactive)
O=C(NCc1ccccc1F)C1CCN(C(=O)c2sccc2-n2cccc2)CC1 | 3.14% (inactive)
CCO[C@H]1OC(C(=O)N2CCOCC2)=C[C@@H](c2ccc(Br)cc2)[C@@H]1CCCO | -2.33% (inactive)
Cc1[nH]c(=O)c(C#N)c(C)c1Cc1ccc(Cl)cc1Cl | 4.22% (inactive)
CCOC(=O)c1ccc(N=c2sc(C(=O)OC)cc(=O)n2Cc2ccc3c(c2)OCO3)cc1 | 4.78% (inactive)
Cc1ccc(S(=O)(=O)NC2=NCN(CCN3CCOCC3)CN2)cc1 | 2.01% (inactive)
O=S(=O)(c1ccccc1)c1nc(NCc2ccccc2)sc1Cl | 3.65% (inactive)
CCCn1cc(S(=O)(=O)CC(=O)Nc2ccc(OC)cc2OC)c2ccccc21 | -0.94% (inactive)
CCN(CC)Cc1c(O)c(Cl)cc2c(C)c(C)c(=O)oc12 | 23.6% (active)
O=C(O)c1ccc2c(c1)C1C=CCC1C(c1ccncc1)N2 (centres undefined) | 9.23% (inactive)
O=C1NCCCC1C(=O)N/N=C/c1ccccc1O (centres undefined) | 9.72% (inactive)
CCN(CC)Cc1c(O)ccc2c(-c3ccccc3)cc(=O)oc12 | 8.74% (inactive)

SMILES | inhibition
CC(=O)c1sc2nc(C)cc(C)c2c1N | 3.82% (inactive)
Cc1ccc(C(=O)Nc2nc3nc(-c4ccccc4)cc(=O)n3[nH]2)cc1 | 25.9% (active)
Cc1nnc2n1NC(c1ccc(Cl)cc1)C(C(=O)N(C)C1CCCCC1)S2 (centres undefined) | 14.7% (inactive)
Cc1ccc(-n2c(SCC(=O)NCC3CCCO3)nc3c(c2=O)SCC3)cc1 (centres undefined) | 4.19% (inactive)
Cc1ccc(C(=O)Nc2c(-c3cccs3)c(=O)c3ccccc3n2C)cc1 | 5.78% (inactive)
Nc1cc(=O)[nH]c(SCC(=O)Nc2ccccc2-c2ccccc2)n1 | 2.73% (inactive)
NC(=O)C1CCCN(C(=S)Nc2ccccc2)C1 (centres undefined) | 0.97% (inactive)
CCCS(=O)(=O)N1CCCC(C(=O)NCc2ccc3c(c2)OCO3)C1 (centres undefined) | 4.51% (inactive)
COc1ccc(C(=O)/C=C/Nc2cccc(O)c2)cc1 | -6.48% (inactive)
CCN(CC)CCCNc1oc(-c2cccc(Cl)c2)nc1C#N | 12.2% (inactive)
CCOCCCNc1nc2c(C)cccn2c(=O)c1/C=C1\SC(=S)N(C(C)CC)C1=O (centres undefined) | 3.39% (inactive)
CSc1ncccc1C(=O)OCC(=O)N(C)C | 7.72% (inactive)
O=C(NCc1cccs1)C1CCCN(S(=O)(=O)c2ccc3c(c2)OCO3)C1 (centres undefined) | 8.66% (inactive)
C/C(=N\NC(=O)c1cc2ccccc2cc1O)c1cc2ccccc2o1 | 3.43% (inactive)
CCCC1=[N+](CC(=O)c2ccccc2)CCn2c(C)ccc21 | 8.08% (inactive)
COc1ccc(NC(=O)C2C3C=CC(C3)C2C(=O)NCc2ccccn2)c(OC)c1 (centres undefined) | 25.6% (active)
OC1CCN(c2ncnc3c2nnn3Cc2c(F)cccc2Cl)CC1 | -1.3% (inactive)
COc1ccccc1-n1c(C)cc(/C=C2/C(=N)N3C(=NC2=O)SN=C3S(C)(=O)=O)c1C | 17.9% (inactive)
C=CCNC(NC(=O)c1ccccc1)(C(=O)OCC)C(F)(F)F (centres undefined) | -7.27% (inactive)
O=C(NCc1ccccn1)C1C2C=CC(C2)C1C(=O)Nc1ccc(F)cc1 (centres undefined) | 18.1% (inactive)
CC(C)CN(C(=O)CSc1nnc2ccccn12)c1c(N)n(CC(C)C)c(=O)[nH]c1=O | 6.58% (inactive)
CN(C)CCCN1C(=O)c2oc3ccccc3c(=O)c2C1c1cccs1 (centres undefined) | 10.7% (inactive)
COc1ccc(NC(=O)Nc2cccc(Cl)c2Cl)c(OC)n1 | 4.95% (inactive)
COc1cc2c(cc1NC(=O)c1cc(-c3ccncc3)nc3ccc(C)cc13)oc1ccccc12 | 0.05% (inactive)

SMILES | inhibition
O=C(O)c1cccc(S(=O)(=O)Nc2ccccc2Cl)c1 | 0.86% (inactive)
Cc1noc(NC(=O)c2ccccc2C(F)(F)F)c1C#N | -0.81% (inactive)
COc1ccc(C2OC(=O)CC2C(=O)NCc2ccc(Cl)cc2)cc1OC (centres undefined) | -0.93% (inactive)
CC(=O)Nc1cc(C(=O)OC(C(=O)c2ccccc2)c2ccccc2)ccc1C (centres undefined) | 2.38% (inactive)
Cc1nc2sc3c(c2c(=O)o1)CCC3 | 7.65% (inactive)
O=C(NCc1cccs1)C1CCC(CNS(=O)(=O)c2ccc(Br)s2)CC1 (centres undefined) | -4.74% (inactive)
CCc1cc(=O)oc2cc(C)cc(OCc3nn[nH]n3)c12 | 9.2% (inactive)
COC(=O)C(=Nc1ccccc1)/C(C(=O)C(=O)N(C)c1ccccc1)=C(\O)c1ccccc1 | 16.3% (inactive)
CC(=O)c1cc(-c2ccccc2)n(CC(=O)NC(C)(C)C)c1C | 5.46% (inactive)
CC(Sc1ccc(Cl)cc1)C(=O)Nc1ccccc1C(=O)N1CCOCC1 (centres undefined) | -3.03% (inactive)
C=CCn1c(Cn2nnc3ccccc32)nnc1SCC(=O)N/N=C/c1cc(Br)cc(OC)c1O | 46.2% (active)
Cc1ccc(Nc2cc(-n3nc(C)cc3C)ncn2)cc1 | 26.7% (active)
O=C(NCc1ccccc1)C(c1ccc(F)cc1)N(Cc1ccc2c(c1)OCO2)C(=O)Cn1nnc(-c2cccs2)n1 (centres undefined) | 1.31% (inactive)
Cc1ccc(/C=C(\CCC(=O)O)c2nc3ccccc3s2)cc1[N+](=O)[O-] | 15.5% (inactive)
CCCN(CC1CC1)C(=S)NC(=O)C1CC1 | 3.89% (inactive)
CCc1nn(C(C)C(=O)NCCc2ccc(OC)c(OC)c2)c(=O)c2cc3occc3n12 (centres undefined) | 10.4% (inactive)
CCOC(=O)CSCC(=O)Nc1nnc(-c2cccc([N+](=O)[O-])c2)s1 | 2.17% (inactive)
COc1cccc(OC)c1NC(=O)CN1CCC(NC(=O)c2cccc(F)c2)CC1 | 20.7% (inactive)
Cc1noc(NS(=O)(=O)c2ccc(NC(=O)CCN3C(=O)c4ccccc4C3=O)cc2)c1C | 12.8% (inactive)
O=C(CCCc1nc2ccccc2s1)NNC(=O)CCN1CCN(Cc2ccccc2)CC1 | 2.9% (inactive)
C/C(=N\NC(=S)NC1CCCCC1)c1ccc(O)cc1 | -1.69% (inactive)
Cc1cc(C(=O)N2CCC(C)CC2)on1 | 9.58% (inactive)

Source: PubChem BioAssay AID1445 (SRMLSC, 2008)
